# Assay outcomes as filed in PubChem BioAssay.
# GSH bead fluor: GSH bead compound fluorescence profile. GSH beads flow cytometry, compound fluorescence 488/530 nm; hits give high values. fluorescence (KMESF) at 10 µM. actives 0.25% (n = 190,000). AID 1776; in the data active = fluorescence above about 89;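 also: glutathione beads carrying GST-tagged Bcl family fusion proteins plus one bare bead set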
# RGS8-Gao: modulates binding of RGS8 to human Galphao. response (percent of control binding), % at 10 µM. P09471. multiplexed bead flow cytometry; actives lie on both sides. actives 0.34% (n = 220,000); in the data active = response below about 60% or above about 140%; inactive = in between;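 also: Galphao activated as the GDP aluminium fluoride complex binding bead-coupled RGS8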
# Target sequence (P09471 whole entry, looked up): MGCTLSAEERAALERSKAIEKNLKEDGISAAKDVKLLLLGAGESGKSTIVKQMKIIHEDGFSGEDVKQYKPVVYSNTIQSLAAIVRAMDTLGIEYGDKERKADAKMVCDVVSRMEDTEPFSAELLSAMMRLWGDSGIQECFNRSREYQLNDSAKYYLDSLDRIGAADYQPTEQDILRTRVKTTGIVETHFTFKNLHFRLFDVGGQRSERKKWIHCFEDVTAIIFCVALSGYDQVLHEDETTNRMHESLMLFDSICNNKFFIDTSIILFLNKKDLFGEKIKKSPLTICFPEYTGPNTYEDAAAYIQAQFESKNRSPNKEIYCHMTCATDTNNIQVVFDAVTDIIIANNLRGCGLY
# RGS4-Gao reg: modulates binding of RGS4 to human Galphao; binding response (% of control), % at 10 µM; actives 0.33% (n = 220,000); P09471; Multiplexed bead flow cytometry; actives lie on both sides; in the data active = binding response below about 49% or above about 150%; inactive = in between;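 also: fluorescent Galphao activated with aluminum fluoride binding bead-coupled RGS4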
# Avidin fluor: avidin bead compound fluorescence profile; Avidin beads, compound fluorescence 488/530 nm, flow cytometry; hits give high values; fluorescence (KMESF) at 10 µM; actives 0.38% (n = 220,000); AID 1775; in the data active = fluorescence above about 47
# RGS16-Gao: modulates binding between human RGS16 and Galphao; O15492+P09471; actives 0.38% (n = 220,000); bead-based flow cytometry RGS16-Galphao binding, fluorescence; actives lie on both sides; binding response (% of control), % at 10 µM; AID 1441;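 also: Galphao activated by GDP with aluminum fluoride before binding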
# RGS7-Gao: modulates binding of RGS7 to human Galphao. binding response (% of control), % at 10 µM. actives 0.35% (n = 220,000). Multiplexed bead flow cytometry; actives lie on both sides; in the data active = binding response below about 49% or above about 150%; inconclusive = no clear call, values can overlap the other calls; inactive = in between;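 also: fluorescent Galphao held in activated GDP-AlF4 state binding bead-coupled RGS7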
# RGS-Gao: modulates binding between human RGS4 and Galphao. shares compounds with RGS16-Gao. multiplexed bead flow cytometry, RGS–Galpha-o binding. RGS4–Galpha-o binding response, % at 10 µM. actives 99% (n = 1,600). AID 1504;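 also: fluorescently labeled Galpha-o bound to GDP with aluminium fluoride binding biotinylated RGS beads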
# Biotin-avidin: interferes with biotinylated probe binding to avidin beads; shares compounds with RGS16-Gao; streptavidin beads, fluorescein-biotin binding, flow cytometry; inhibition, % at 10 µM; 1,700 tested, under 10 active;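 active = inhibition above 50%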;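 also: median green fluorescence of gated singlet beads compared with DMSO control wells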
# RGS8-Gao single: confirmation of regulators of human RGS8-Galphao interaction; binding response (% of control), % at 10 µM; bead-based flow cytometry RGS8-Galphao binding, fluorescence; actives lie on both sides; shares compounds with RGS16-Gao; actives 3% (n = 1,700); in the data active = binding response below about 72% or above about 130%; inactive = in between;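 also: Galphao activated as GDP AlF4 complex before binding bead RGS8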
# RGS7-Gao confirm: confirmation of regulators of human RGS7-Galphao interaction; shares compounds with RGS16-Gao; bead-based flow cytometry RGS7-Galphao binding; actives lie on both sides; response (percent of control binding), % at 10 µM; actives 7.8% (n = 1,700); in the data active = response below about 75% or above about 130%; inactive = in between;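 also: fluorescent Galphao activated with GDP and aluminum fluoride binding bead-coupled RGS7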
# RGS16-Gao single: RGS16-Galphao interaction regulation, single point confirmation; shares compounds with RGS16-Gao; bead-based flow cytometry, RGS16-Galphao binding; actives lie on both sides; response (% of control binding), % at 10 µM; actives 4% (n = 1,700); AID 1838; in the data active = response below about 74% or above about 130%; inactive = in between;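 also: Galphao activated as the GDP aluminium fluoride complex binding bead-coupled RGS16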
# RGS4-Gao confirm: RGS4-Galphao interaction regulation, single point confirmation. binding response (% of control), % at 10 µM. shares compounds with RGS16-Gao. actives 4% (n = 1,700). RGS4-Galphao binding, multiplexed bead flow cytometry; actives lie on both sides; in the data active = binding response below about 74% or above about 130%; inactive = in between
# RGS19-Gao single: confirmation of regulators of human RGS19-Galphao interaction. AID 1841. bead-based flow cytometry RGS19-Galphao binding; actives lie on both sides. response (percent of control binding), % at 10 µM. shares compounds with RGS16-Gao. actives 5% (n = 1,700); in the data active = response below about 50% or above about 160%; inactive = in between
# Target sequence (P09471 whole entry, looked up): as above
# Target sequence (P49795 whole entry, looked up): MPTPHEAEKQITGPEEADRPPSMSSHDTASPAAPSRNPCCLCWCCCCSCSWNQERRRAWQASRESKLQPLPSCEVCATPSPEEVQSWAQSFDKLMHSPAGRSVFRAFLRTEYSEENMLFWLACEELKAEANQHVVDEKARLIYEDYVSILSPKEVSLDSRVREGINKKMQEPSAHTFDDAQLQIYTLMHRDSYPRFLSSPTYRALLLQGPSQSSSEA
# Hits are given with their value; - = inactive; ? = inconclusive; . = not tested or not shown; [ ] = dose if it differs, or a comment. In the library only some 1.2% were active in any assay of this set; here they are far more common. Unless noted, no rule for the calls is given here.
SMILES,GSH bead fluor,RGS8-Gao,RGS4-Gao reg,Avidin fluor,RGS16-Gao,RGS7-Gao,Biotin-avidin,RGS8-Gao single,RGS7-Gao confirm,RGS16-Gao single,RGS4-Gao confirm,RGS19-Gao single,others
CCOC(=O)c1c(NC(=O)CSc2nc3ccccc3o2)sc(C(C)=O)c1C,-,7.6,1.8,-,-3.6,2.6,-,-,-,-,-,-,
O=C(NCc1cccnc1)Nc1cccc(NC(=O)NCc2cccnc2)c1,-,-,-,-,-,-,.,.,.,.,.,.,
CN(C)CCCNC(=O)c1ccc(/C=N/O)nc1,-,12,6.1,-,9.7,-11,-,-,-,-,-,-,
CCCCn1c(/N=C/c2ccc(N(C)C)cc2)nc2ccccc21,-,-,-,-,-,-,.,.,.,.,.,.,
Cc1cc(C)c2oc(C(=O)Nc3ccc(S(=O)(=O)N4CCCC(C)C4)cc3)cc(=O)c2c1 (stereo not drawn),-,-,152.5[activator],93,-,168.4[activator],-,-,-,-,-,-,
O=C(O)CC1(CC(=O)NCc2cc(F)cc3c2OCOC3)CCCCC1,.,-,156.7[activator],-,-,?,-,-,-,-,-,-,
COc1ccc(/C(O)=C2/C(=O)C(=O)N(Cc3ccco3)C2c2cccs2)cc1 (stereo not drawn),-,-,-,-,-,-,.,.,.,.,.,.,
O=C(Nc1cccc(F)c1)C1CCN(C(=O)c2ccc(Cl)cc2)CC1,-,-,-,-,18.0,-,-,-,-,-,-,-,RGS-Gao=74.5
CC(C)N(CC(N)=O)C(=O)c1sc2cc(F)ccc2c1Cl,-,-,-,-,-,-,.,.,.,.,.,.,
CCOc1c(O)ccc(C2NC(=O)N(C)C(C)=C2C(=O)OC)c1[N+](=O)[O-] (stereo not drawn),-,-,-,168,-,436[activator],-,-,-,-,-,-,RGS-Gao=130
Cc1cc(C(=O)Nc2c(F)c(F)c(F)c(F)c2F)n(-c2ccccc2)n1,-,-,-,-,-,-,.,.,.,.,.,.,
CC(C)CCOc1cccc(OCC(=O)O)c1,-,-,421.6[activator],84,351.7[activator],375.0[activator],-,-,72.0,-,-,-,
O=C(C1CCN(S(=O)(=O)c2cccnc2)CC1)N1CCN(c2cccc(Cl)c2)CC1,-,27,35,-,-,11,-,-,-,-,-,-,
O=C(CSc1ncn[nH]1)c1cc2ccccc2o1,-,-,265.4[activator],-,219.4[activator],243.0[activator],-,-,-,-,-,-,
CCn1c(C)nc2cc(C(=O)N/N=C/c3ccccc3)ccc21,-,-,-,-,-,-,.,.,.,.,.,.,
Cc1cc(C)n(C(=O)COc2ccc([N+](=O)[O-])cc2)n1,-,-,-,-,-,-,.,.,.,.,.,.,
N#C/C(=C(/O)CSc1nnc(Cc2cccs2)n1C1CCCCC1)c1nc2ccccc2[nH]1,228,51,33,-,-,46,-,-,-,-,-,-,
CCNC(=O)C(Sc1ccccc1)c1ccccc1 (stereo not drawn),-,-,-,-,252[activator],-,-,-,-,-,-,-,RGS-Gao=106
O=[N+]([O-])c1cccc(N/N=C/c2cccc(O)c2O)c1,-,-,-,-,-,-,.,.,.,.,.,.,
Cc1ccc(OS(=O)(=O)c2cn(C)c(=O)n(C)c2=O)cc1C,-,-,-,-,-,?,.,.,.,.,.,.,
CCOc1cc(S(=O)(=O)NCc2ccncc2)ccc1Cl,-,-,-,-,-,-,.,.,.,.,.,.,
Cc1ccc(C(=O)Nc2ccc(S(=O)(=O)N3CCOCC3)cc2)cc1,-,-,151[activator],227,-,365[activator],-,-,-,-,-,-,
CCN(CC)S(=O)(=O)c1ccc2c(c1)nc(CCC(=O)Nc1ccc3c(c1)OCO3)n2CC,-,-,-,-,19.5,-,-,-,-,-,-,-,RGS-Gao=82.3
Cc1onc(-c2ccccc2Cl)c1C(=O)NC(=S)Nc1ccc(C(C)(C)C)cc1,.,-,-,-,-,?,.,.,.,.,.,.,
O=C1N(CN2CCC3(CC2)OCCO3)c2ccccc2C12OCCCO2,-,-,-,-,-,-,.,.,.,.,.,.,
SMILES,GSH bead fluor,RGS8-Gao,RGS4-Gao reg,Avidin fluor,RGS16-Gao,RGS7-Gao,Biotin-avidin,RGS8-Gao single,RGS7-Gao confirm,RGS16-Gao single,RGS4-Gao confirm,RGS19-Gao single,others
O=[N+]([O-])c1cc2c(cc1/C=N/n1c(-c3ccccn3)n[nH]c1=S)OCO2,-,-,-,-,-3.6,-,-,-,-,-,-,-,RGS-Gao=86
Cc1cc(N)nc(C)c1C#N,-,-,-,-,-,-,.,.,.,.,.,.,
Cc1ccc(NC(=O)CN(C)S(=O)(=O)c2cccc3cccnc23)cc1,-,-,-,-,-,-,.,.,.,.,.,.,
Cc1ccc(C(=O)NNC(=O)c2ccc(C)cc2)cc1,-,-,-,-,-,-,.,.,.,.,.,.,
CSc1ccc(N=Nc2c(C)[nH]n(C)c2=O)cc1,.,-,-,-,-,?,.,.,.,.,.,.,
Cc1cccn2c(NC(=O)c3cccs3)c(-c3ccccc3)nc12,-,-,-,-,-,-,.,.,.,.,.,.,
OC(CSc1c(Cl)cccc1Cl)CN1CCN(c2ccccc2F)CC1 (stereo not drawn),-,-,-,-,-,-,.,.,.,.,.,.,
O=C(COc1ccc2c(c1)OCO2)NC12CC3CC(CC(C3)C1)C2,-,-,-,-,-,-,.,.,.,.,.,.,
CCOC(=O)/C(C#N)=C/Nc1cc(C(=O)OCC)cc2c(OC)c(OC)ccc12,.,16.9,-4.8,-,-5.8,?,-,-,-,-,-,-,
CS(=O)(=O)NCCOc1ccc(S(=O)(=O)NCCOc2ccccc2)cc1,-,-,-,-,-,?,.,.,.,.,.,.,
CCN(CC)c1ccc2cc(-c3nnc(-c4ccccc4)o3)c(=O)oc2c1,-,-,-,-,-,-,.,.,.,.,.,.,
C=CCn1c(C(CCCC)CC(C)O)n[nH]c1=S (stereo not drawn),-,-,-,-,-9.0,-,-,-,-,-,-,-,RGS-Gao=84
Cc1nc(CN2CCCCC2)cc(=O)[nH]1,-,-,-,-,-,-,.,.,.,.,.,.,
